Inconclusive results are not listed. Activity calls are given as the source filed them. Unless noted, calls follow the shape of the dose curve; as a rule, active = well fitted curve in the direction sought with a large enough effect in the repeat runs; inconclusive = weak or mixed curves; inactive = no such curve, though single readings can be large; an effect the other way counts as inactive or inconclusive.
Tests used:
[1] = target: Estrogen receptor beta (Homo sapiens) (UniProt Q92731); assay: qHTS assay to identify small molecule agonists of the estrogen receptor beta (ER-beta) signaling pathway (AID 1259377; active = well fitted activation curve with a large enough effect in the signal ratio in the repeat runs, not every such curve was filed as active; the % refers to the signal ratio)
Sequence of Estrogen receptor beta (Homo sapiens) (Q92731 whole entry, looked up, the tested form may be a part): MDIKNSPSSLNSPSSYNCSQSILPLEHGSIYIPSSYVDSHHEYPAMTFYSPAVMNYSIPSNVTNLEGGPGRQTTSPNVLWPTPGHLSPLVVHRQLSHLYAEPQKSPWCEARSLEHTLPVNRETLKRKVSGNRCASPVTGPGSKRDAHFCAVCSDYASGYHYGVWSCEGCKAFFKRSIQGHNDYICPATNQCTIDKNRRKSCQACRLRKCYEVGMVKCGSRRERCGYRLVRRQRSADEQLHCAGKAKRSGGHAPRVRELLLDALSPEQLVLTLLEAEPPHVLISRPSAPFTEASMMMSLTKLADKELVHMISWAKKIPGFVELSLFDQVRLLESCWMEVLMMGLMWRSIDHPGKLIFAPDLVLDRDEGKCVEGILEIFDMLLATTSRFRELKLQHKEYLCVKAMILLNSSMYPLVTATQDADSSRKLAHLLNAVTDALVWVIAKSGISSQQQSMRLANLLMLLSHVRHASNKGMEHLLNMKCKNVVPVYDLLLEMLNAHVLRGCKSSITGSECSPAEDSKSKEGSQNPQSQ
How it was run: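 Agonist mode cell assay in GripTite HEK293T cells expressing an ER-beta fusion that drives beta-lactamase from an Upstream Activator Sequence; 16 hr compound exposure at 37C, then 2 h LiveBLAzer B/G FRET substrate at room temperature, fluorescence read-out.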

[2] = target: Estrogen receptor beta (Homo sapiens) (UniProt Q92731); assay: qHTS assay to identify small molecule antagonists of the estrogen receptor beta (ER-beta) signaling pathway (AID 1259378; active = well fitted inhibition curve with a large enough effect in the signal ratio in the repeat runs, not every such curve was filed as active; the % refers to the signal ratio)
How it was run: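 ER-beta-UAS-bla HEK293T cells in 2% charcoal-stripped FBS medium treated with compound plus 1nM final 17-beta-estradiol for 16 hr at 37C. Beta-lactamase reporter read by FRET substrate fluorescence after 2 hours at room temperature.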

[3] = qHTS assay to identify small molecule agonists of the androgen receptor (AR) signaling pathway in the presence of an antagonist - cell viability counter screen (AID 1259379);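 also: MDA-kb2 human breast cancer cells carrying an MMTV luciferase reporter; series mostly up to about 92 µM; nearly all actives have a fitted effect of over 25% in size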
How it was run: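 Counter screen for cell viability run in parallel with the AR agonist-mode luciferase assay. MDA-kb2 cells were co-treated with nilutamide (3.0uM final) and compounds, then incubated 16 hr at 37C, and CellTiter-Fluor fluorescence was measured.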

[4] = qHTS assay to identify small molecule agonists of the estrogen receptor beta (ER-beta) signaling pathway - cell viability counter screen (AID 1259380); also: nearly all actives have a fitted effect of over 30% in size
How it was run: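 In this qHTS counter screen, HEK293T cells carrying an ER-beta/UAS beta-lactamase reporter, grown in 2% charcoal-stripped FBS, received compound for 16 hr; ATP-based CellTiter-Glo luminescence was then read after 30 min at room temperature.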

[5] = target: Androgen receptor (Homo sapiens) (UniProt P10275); assay: qHTS assay to identify small molecule agonists of the androgen receptor (AR) signaling pathway in the presence of an antagonist (AID 1259381; calls by dose curve; also: nearly all actives have a fitted effect of over 15% in size)
Sequence of Androgen receptor (Homo sapiens) (P10275 whole entry, looked up): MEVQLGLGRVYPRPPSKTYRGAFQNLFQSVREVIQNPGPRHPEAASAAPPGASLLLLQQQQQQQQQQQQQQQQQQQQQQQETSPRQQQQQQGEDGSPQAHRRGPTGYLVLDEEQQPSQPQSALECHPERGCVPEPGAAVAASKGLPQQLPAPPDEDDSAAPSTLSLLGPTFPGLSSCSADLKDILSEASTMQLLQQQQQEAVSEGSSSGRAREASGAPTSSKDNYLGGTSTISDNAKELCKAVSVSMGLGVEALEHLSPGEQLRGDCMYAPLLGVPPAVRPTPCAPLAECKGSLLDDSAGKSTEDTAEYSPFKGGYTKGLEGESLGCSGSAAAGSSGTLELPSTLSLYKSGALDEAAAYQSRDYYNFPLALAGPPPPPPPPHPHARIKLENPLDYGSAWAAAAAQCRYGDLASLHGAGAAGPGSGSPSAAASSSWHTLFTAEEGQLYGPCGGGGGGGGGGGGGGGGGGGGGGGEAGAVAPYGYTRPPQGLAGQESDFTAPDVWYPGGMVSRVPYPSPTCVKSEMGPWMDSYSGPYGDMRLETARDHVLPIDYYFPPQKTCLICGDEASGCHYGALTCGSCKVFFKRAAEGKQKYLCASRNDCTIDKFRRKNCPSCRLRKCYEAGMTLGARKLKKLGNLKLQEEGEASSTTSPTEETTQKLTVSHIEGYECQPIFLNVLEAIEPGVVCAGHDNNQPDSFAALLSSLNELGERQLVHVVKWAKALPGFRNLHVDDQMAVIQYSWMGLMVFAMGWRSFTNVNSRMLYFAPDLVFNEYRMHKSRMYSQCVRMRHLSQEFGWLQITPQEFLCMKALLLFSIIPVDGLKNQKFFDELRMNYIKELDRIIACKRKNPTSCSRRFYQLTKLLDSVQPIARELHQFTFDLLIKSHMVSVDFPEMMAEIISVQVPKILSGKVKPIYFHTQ
How it was run: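 AR antagonist background: nilutamide 3.0uM final. Cell line: MDA-kb2, MMTV-driven luciferase, responsive to both AR and GR. Exposure 16hr, 37C, no CO2; ONE-Glo luminescence.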

[6] = qHTS assay to identify small molecule antagonists of the estrogen receptor beta (ER-beta) signaling pathway - cell viability counter screen (AID 1259382); also: series mostly up to about 92 µM; nearly all actives have a fitted effect of over 55% in size
How it was run: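 HEK293T ER-beta-UAS-bla, 2% charcoal-stripped FBS; compounds + 1nM E2 16 hr 37C; CellTiter-Glo luminescence, 30 min RT.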

[7] = qHTS assay to identify small molecule agonists or antagonists of the thyroid stimulating hormone receptor (TSHR) signaling pathway - wild type cell line counter screen (AID 1259384; calls by dose curve)
How it was run: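 Wild-type Hek293 cells, 800/well, 18 h at 37C, then compound with Ro20-1724 for 30 min RT. cAMP by HTRF (cAMP-d2/anti-cAMP cryptate), 1 h RT, fluorescence read. 15 concentrations, triplicates.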

[8] = target: Thyrotropin receptor (Homo sapiens) (UniProt P16473); assay: qHTS assay to identify small molecule antagonists of the thyroid stimulating hormone receptor (TSHR) signaling pathway (AID 1259385; calls by dose curve; also: nearly all actives have a fitted effect of over 20% in size)
Sequence of Thyrotropin receptor (Homo sapiens) (P16473 whole entry, looked up): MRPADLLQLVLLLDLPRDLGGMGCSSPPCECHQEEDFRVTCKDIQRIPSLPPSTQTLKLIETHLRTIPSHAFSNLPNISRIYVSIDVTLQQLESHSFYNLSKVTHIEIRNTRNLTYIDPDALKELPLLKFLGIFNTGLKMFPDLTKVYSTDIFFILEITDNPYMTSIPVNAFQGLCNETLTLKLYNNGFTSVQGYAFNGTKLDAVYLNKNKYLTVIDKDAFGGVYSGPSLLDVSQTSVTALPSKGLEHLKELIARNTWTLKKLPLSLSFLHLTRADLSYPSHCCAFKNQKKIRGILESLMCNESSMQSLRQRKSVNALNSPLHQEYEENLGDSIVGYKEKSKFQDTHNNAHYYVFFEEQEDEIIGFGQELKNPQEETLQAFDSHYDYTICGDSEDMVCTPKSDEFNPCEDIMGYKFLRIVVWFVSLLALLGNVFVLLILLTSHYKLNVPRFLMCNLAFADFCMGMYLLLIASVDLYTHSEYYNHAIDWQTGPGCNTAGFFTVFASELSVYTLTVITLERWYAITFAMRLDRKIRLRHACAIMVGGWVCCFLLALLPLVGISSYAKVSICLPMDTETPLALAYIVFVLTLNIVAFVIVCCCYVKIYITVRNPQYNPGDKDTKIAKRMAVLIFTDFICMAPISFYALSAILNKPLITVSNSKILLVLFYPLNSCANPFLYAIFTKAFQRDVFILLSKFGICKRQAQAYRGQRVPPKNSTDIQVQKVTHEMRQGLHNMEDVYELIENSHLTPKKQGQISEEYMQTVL
How it was run: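 TSHR-HEK293 cells (800/well) plated 18 h, then compounds with Ro20-1724 and TSH at 1.5 ng/mL final, 30 min at room temperature. cAMP quantified by HTRF (cAMP-d2/anti-cAMP-cryptate, 1 h); 15 concentrations in triplicate.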

[9] = qHTS assay to identify small molecule agonists of the estrogen receptor alpha (ER-alpha) signaling pathway in the presence of an antagonist - cell viability counter screen (AID 1259386);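 also: series mostly up to about 92 µM; cells exposed to compounds for 22 h at 37 °C before the viability read; nearly all actives have a fitted effect of over 30% in size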
How it was run: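 Steps: 5-day stripped-FBS culture; seed and incubate 24hr; add ICI-182,780 (10.0nM final); pin 15-point compound titration; incubate 22hr at 37C; add CellTiter-Fluor at 21hr; read fluorescence.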

[10] = target: Progesterone receptor (Homo sapiens) (UniProt P06401); assay: qHTS assay to identify small molecule agonists of the progesterone receptor (PR) signaling pathway (AID 1346784; calls by dose curve; also: nearly all actives have a fitted effect of over 30% in size)
Sequence of Progesterone receptor (Homo sapiens) (P06401 whole entry, looked up): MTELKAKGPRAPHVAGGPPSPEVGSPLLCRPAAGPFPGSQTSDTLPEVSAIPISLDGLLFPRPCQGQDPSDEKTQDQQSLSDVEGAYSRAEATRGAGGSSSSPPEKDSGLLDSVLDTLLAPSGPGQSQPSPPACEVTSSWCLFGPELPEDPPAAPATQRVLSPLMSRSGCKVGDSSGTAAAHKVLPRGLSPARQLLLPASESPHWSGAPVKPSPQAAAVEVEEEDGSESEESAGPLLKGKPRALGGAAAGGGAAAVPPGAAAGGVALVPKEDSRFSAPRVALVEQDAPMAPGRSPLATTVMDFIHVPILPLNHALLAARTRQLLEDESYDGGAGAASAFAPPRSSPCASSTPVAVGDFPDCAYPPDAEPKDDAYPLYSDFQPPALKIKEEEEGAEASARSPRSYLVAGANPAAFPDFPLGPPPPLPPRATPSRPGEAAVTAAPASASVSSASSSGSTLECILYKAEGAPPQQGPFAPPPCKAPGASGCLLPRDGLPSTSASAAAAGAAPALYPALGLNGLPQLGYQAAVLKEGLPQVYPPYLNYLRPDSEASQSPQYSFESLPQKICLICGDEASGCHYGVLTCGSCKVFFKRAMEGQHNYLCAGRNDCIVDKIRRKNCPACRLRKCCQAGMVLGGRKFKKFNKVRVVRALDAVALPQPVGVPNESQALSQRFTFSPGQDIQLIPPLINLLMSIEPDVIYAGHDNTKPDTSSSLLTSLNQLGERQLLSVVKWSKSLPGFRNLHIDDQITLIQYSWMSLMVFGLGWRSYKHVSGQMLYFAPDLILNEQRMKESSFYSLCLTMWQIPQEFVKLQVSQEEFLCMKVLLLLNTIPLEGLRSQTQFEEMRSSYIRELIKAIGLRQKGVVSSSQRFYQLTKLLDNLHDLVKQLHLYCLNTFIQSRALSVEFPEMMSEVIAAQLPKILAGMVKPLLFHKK
How it was run: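 Cells (PR-UAS-bla HEK 293T, GripTite) were plated in assay medium containing 2% charcoal-stripped FBS and incubated 6 hr. Test compounds in DMSO were added for 16 hr at 37C. FRET substrate was then loaded for 2 hr at room temperature before fluorescence reading.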

[11] = target: Progesterone receptor (Homo sapiens) (UniProt P06401); assay: qHTS assay to identify small molecule antagonists of the progesterone receptor (PR) signaling pathway (AID 1346795; active = well fitted inhibition curve with a large enough effect in the signal ratio in the repeat runs, not every such curve was filed as active; the % refers to the signal ratio)
How it was run: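 Antagonist mode: compounds tested against 1 nM (final) promegestone stimulation in HEK293T cells expressing PR-UAS-bla reporter, 16 hr at 37C, 5% CO2; beta-lactamase activity detected via B/G FRET substrate after 2 hr at room temperature.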

[12] = qHTS assay to identify small molecule antagonists of the progesterone receptor (PR) signaling pathway - cell viability counter screen (AID 1346798); also: series mostly up to about 92 µM; nearly all actives have a fitted effect of over 50% in size
How it was run: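 Counter screen for cytotoxicity: viability of PR-UAS-bla HEK293T cells was measured with CellTiter-Glo luminescence following 16 hr compound exposure in the presence of R5020.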

[13] = qHTS assay to identify small molecule agonists of the progesterone receptor (PR) signaling pathway - cell viability counter screen (AID 1346799; calls by dose curve; also: nearly all actives have a fitted effect of over 45% in size)
How it was run: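 Cells (PR-UAS-bla HEK293T) are plated at 3,000/well in 2% charcoal-stripped FBS medium, rested 6 hr, dosed and incubated 16 hr at 37C. CellTiter-Glo is then added and luminescence measured after 30 min at room temperature.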

[14] = qHTS assay to identify small molecule antagonists of the TGF-beta/Smad signaling pathway - cell viability counter screen (AID 1346824); also: nearly all actives have a fitted effect of over 50% in size
How it was run: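 SBE-bla HEK 293T cells, incubated overnight, then compound plus 0.25 ng/mL TGF-beta1 (stock added) for 5 hr at 37 C. Viability was read in the same wells by CellTiter-Glo luminescence after 30 min at room temperature.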

[15] = qHTS assay to identify small molecule agonists of the TGF-beta/Smad signaling pathway - cell viability counter screen (AID 1346829); also: top concentration of the series differs between compounds; nearly all actives have a fitted effect of over 45% in size
How it was run: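 Compound-treated SBE-bla HEK 293T cells (5 hr, 37 C) were assessed for viability with CellTiter-Glo in parallel with the reporter read.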

[16] = qHTS assay to identify small molecule agonists of the TGF-beta/Smad signaling pathway (AID 1346859; active = well fitted activation curve with a large enough effect in the signal ratio in the repeat runs, not every such curve was filed as active; the % refers to the signal ratio; also: series mostly up to about 77 µM)
How it was run: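 Reporter line: HEK 293T with stably integrated SBE-controlled beta-lactamase. Compound exposure lasts 5 hr at 37 C and 5% CO2; substrate loading follows for 2 hr at room temperature, with emission read at 460 and 530 nm.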

[17] = target: Thyrotropin-releasing hormone receptor (Homo sapiens) (UniProt P34981); assay: qHTS assay to identify small molecule antagonists of the thyrotropin-releasing hormone receptor (TRHR) signaling pathway (AID 1346877; active = well fitted inhibition curve with a large enough effect in the repeat runs, not every such curve was filed as active; also: series mostly up to about 51 µM)
Sequence of Thyrotropin-releasing hormone receptor (Homo sapiens) (P34981 whole entry, looked up): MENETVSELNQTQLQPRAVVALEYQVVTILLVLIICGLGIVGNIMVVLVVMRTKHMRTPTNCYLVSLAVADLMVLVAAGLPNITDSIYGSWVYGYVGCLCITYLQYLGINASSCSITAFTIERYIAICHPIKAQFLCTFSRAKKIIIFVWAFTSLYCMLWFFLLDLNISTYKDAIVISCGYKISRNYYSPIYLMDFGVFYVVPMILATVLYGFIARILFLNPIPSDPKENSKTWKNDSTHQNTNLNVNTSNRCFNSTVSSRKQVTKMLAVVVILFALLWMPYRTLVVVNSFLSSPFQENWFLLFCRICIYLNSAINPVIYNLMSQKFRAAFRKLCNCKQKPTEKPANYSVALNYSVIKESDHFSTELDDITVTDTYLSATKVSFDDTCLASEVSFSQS
How it was run: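 Human TRHR in HEK293 cells; inhibition of the intracellular calcium rise triggered by 1 nM TRH was followed by fluorescence over 3 min. Compounds were run at 15 concentrations, three replicates each.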

[18] = target: Thyrotropin-releasing hormone receptor (Homo sapiens) (UniProt P34981); assay: qHTS assay to identify small molecule agonists of the thyrotropin-releasing hormone receptor (TRHR) signaling pathway (AID 1346891; calls by dose curve;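 also: HEK293 cells expressing TRHR with calcium dye readout; series mostly up to about 58 µM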)
How it was run: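 Cells: TRHR-Hek293, seeded and incubated 18 h. Dye loading: 2 h at 37 °C. Compound added from DMSO stock by pin tool. Read-out: kinetic calcium fluorescence over 3 min.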

[19] = Human pregnane X receptor (PXR) small molecule agonists, qHTS cell viability counter screen (AID 1346977); also: nearly all actives have a fitted effect of over 50% in size
How it was run: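 Cytotoxicity counter screen run in the same wells as the PXR luciferase assay, using PXR-Luc HepG2 cells in charcoal-stripped serum medium. Viability: CellTiter-Fluor fluorescence after 24hr compound treatment.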

[20] = target: Estrogen receptor (Homo sapiens) (UniProt P03372); assay: qHTS assay to identify small molecule agonists of the estrogen receptor alpha (ER-alpha) signaling pathway in the presence of an antagonist (AID 1259383; calls by dose curve; also: top concentration of the series differs between compounds; nearly all actives have a fitted effect of over 15% in size)
Sequence of Estrogen receptor (Homo sapiens) (P03372 whole entry, looked up): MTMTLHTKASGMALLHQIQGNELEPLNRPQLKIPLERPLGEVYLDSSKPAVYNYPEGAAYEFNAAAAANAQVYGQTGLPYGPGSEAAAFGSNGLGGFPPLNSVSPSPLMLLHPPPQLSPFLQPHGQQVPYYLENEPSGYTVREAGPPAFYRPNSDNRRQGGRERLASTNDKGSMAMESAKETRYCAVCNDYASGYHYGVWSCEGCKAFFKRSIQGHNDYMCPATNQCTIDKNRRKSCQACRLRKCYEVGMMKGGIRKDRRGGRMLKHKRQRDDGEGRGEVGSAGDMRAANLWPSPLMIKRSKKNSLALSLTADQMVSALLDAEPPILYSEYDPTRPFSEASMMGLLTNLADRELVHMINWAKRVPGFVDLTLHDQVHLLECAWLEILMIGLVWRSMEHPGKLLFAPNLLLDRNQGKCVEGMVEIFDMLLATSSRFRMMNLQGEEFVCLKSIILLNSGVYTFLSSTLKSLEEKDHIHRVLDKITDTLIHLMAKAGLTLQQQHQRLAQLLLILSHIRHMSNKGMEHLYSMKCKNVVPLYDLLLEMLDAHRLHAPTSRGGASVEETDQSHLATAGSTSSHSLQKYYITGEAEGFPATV
How it was run: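 ER-alpha agonism measured under antagonist challenge: 10.0nM ICI-182,780 (final) plus compound, 15 concentrations, 22hr, VM7Luc4E2 ERE-luciferase cells. Read by luminescence.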

Measured: Potency

C=CC(Cl)CCl (centres undefined)
not listed: [20]
inactive: all other assays above

O=C1CCCO1
not listed: [2] | [20]
inactive: all other assays above

COc1ccc(C=O)cc1OC
not listed: [5] | [7] | [8] | [11] | [12]
inactive: all other assays above

CCOC(=O)c1ccccc1N
not listed: [5]
inactive: all other assays above

CCNc1nc(Cl)nc(NC(C)(C)C#N)n1
not listed: [5] | [17] | [18] | [20]
inactive: all other assays above

OCCOCCO
not listed: [5] | [7] | [8] | [17] | [18] | [20]
inactive: all other assays above

CN(C)c1nc(=O)n(C2CCCCC2)c(=O)n1C
not listed: [5] | [20]
inactive: all other assays above

Source: PubChem BioAssay (Tox21)
